Experimental data reported in PubChem BioAssay (EPA / NIEHS).
The source made the active and inactive calls. How the source made its calls: active means hit-call score of the fitted dose curve at least 0.9, where 1 is the maximum; inactive means score below 0.9.

Tests used:
[1] = ATG_GLI_CIS: Attagene CIS-FACTORIAL HepG2 Assay for human Zinc Finger Protein GLI1 (AID 2282945); settings: HepG2, Attagene cis-factorial reporter mRNA, GLI element; actives raise or lower the signal
In short: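 Transiently transfected HepG2 cells report endogenous transcription factor activity via cis-element-driven reporter units. After 24 h compound exposure, reporter mRNA was measured by RT-PCR with capillary electrophoresis; bidirectional fitting against DMSO baseline.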

[2] = biological target: Bile acid receptor (Homo sapiens) (UniProt Q96RI1); assay: ATG_IR1_CIS: Attagene CIS-FACTORIAL HepG2 Assay for human Nuclear Receptor Subfamily 1 Group H Member 4 (NR1H4), IR1 submotif (AID 2282946); settings: IR1 reporter transcription, actives raise or lower the signal
Chain of Bile acid receptor (Homo sapiens) (Q96RI1 whole entry, looked up): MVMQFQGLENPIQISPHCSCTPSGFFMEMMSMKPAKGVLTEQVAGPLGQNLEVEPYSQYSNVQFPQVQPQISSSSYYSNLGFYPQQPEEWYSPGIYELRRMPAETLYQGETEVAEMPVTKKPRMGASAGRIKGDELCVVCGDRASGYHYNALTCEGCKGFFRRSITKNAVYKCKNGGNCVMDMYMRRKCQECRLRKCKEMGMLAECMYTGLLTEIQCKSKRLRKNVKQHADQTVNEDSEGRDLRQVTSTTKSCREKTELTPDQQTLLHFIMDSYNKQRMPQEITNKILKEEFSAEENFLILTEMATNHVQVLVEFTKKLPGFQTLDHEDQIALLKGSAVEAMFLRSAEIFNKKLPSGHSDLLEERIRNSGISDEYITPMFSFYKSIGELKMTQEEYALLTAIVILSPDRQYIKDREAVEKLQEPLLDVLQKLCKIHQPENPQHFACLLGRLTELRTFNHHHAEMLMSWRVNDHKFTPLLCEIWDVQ
In short: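 HepG2 cells transiently transfected with multiple cis-promoter-driven reporter units to measure endogenous transcription factor activity; 24 h exposure. Reporter mRNA read by RT-PCR, FAM labelling, HpaI digestion and capillary electrophoresis. Bidirectional fit versus DMSO.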

[3] = ATG_GRE_CIS: Attagene CIS-FACTORIAL HepG2 Assay for human Glucocorticoid Response Elements (GRE) (AID 2282947); settings: HepG2 GRE cis-reporter, Attagene multiplex mRNA; actives raise or lower the signal
In short: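 Transiently transfected HepG2 cells carrying GRE cis-reporter units (endogenous TF activity) dosed 24 h; reporter mRNA quantified by RT-PCR, 6-FAM labelling, HpaI digestion and capillary electrophoresis. Bidirectional fit versus DMSO baseline.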

[4] = ATG_ISRE_CIS: Attagene CIS-FACTORIAL HepG2 Assay for human Interferon Regulatory Factor 1 (IRF1) binding to an Interferon-Stimulated Response Element (ISRE) (AID 2282948); settings: HepG2 ISRE cis-reporter (Attagene), mRNA transcription readout; actives raise or lower the signal
In short: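 Transiently transfected HepG2 cells carrying cis-element reporter units, dosed 24 hours. Reporter mRNA quantified by RT-PCR, fluorescent primer extension, HpaI digestion and capillary electrophoresis. Bidirectional fitting relative to DMSO.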

[5] = ATG_M_32_CIS: Attagene CIS-FACTORIAL HepG2 Assay for M32 Transcription Factor (Internal Marker) (AID 2282949); settings: HepG2 Attagene cis-factorial M32 reporter, mRNA; actives raise or lower the signal;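 further: background control marker of the multiplexed CIS panel rather than a real target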
In short: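 HepG2 cells transiently transfected with multiplexed cis-regulated reporter units, dosed 24 h. Reporter mRNA quantified by RT-PCR, 6-FAM labelling, HpaI digestion and capillary electrophoresis; bidirectional fit vs DMSO.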

[6] = ATG_M_06_CIS: Attagene CIS-FACTORIAL HepG2 Assay for M06 Transcription Factor (Internal Marker) (AID 2282950); settings: HepG2 Attagene CIS-FACTORIAL M06 internal marker reporter; actives raise or lower the signal
In short: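 HepG2 cells transiently transfected with cis-regulated multiple reporter transcription units were exposed to chemical for 24 h; reporter mRNA was quantified by RT-PCR, 6-FAM primer labelling, HpaI digestion and capillary electrophoresis, fitted bidirectionally against DMSO.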

[7] = biological target: Hypoxia-inducible factor 1-alpha (Homo sapiens) (UniProt Q16665); assay: ATG_HIF1a_CIS: Attagene CIS-FACTORIAL HepG2 Assay for human Hypoxia Inducible Factor 1 (HIF1A) (AID 2282951); settings: HepG2 Attagene cis-factorial HIF1a reporter transcription; actives raise or lower the signal
Chain of Hypoxia-inducible factor 1-alpha (Homo sapiens) (Q16665 whole entry, looked up): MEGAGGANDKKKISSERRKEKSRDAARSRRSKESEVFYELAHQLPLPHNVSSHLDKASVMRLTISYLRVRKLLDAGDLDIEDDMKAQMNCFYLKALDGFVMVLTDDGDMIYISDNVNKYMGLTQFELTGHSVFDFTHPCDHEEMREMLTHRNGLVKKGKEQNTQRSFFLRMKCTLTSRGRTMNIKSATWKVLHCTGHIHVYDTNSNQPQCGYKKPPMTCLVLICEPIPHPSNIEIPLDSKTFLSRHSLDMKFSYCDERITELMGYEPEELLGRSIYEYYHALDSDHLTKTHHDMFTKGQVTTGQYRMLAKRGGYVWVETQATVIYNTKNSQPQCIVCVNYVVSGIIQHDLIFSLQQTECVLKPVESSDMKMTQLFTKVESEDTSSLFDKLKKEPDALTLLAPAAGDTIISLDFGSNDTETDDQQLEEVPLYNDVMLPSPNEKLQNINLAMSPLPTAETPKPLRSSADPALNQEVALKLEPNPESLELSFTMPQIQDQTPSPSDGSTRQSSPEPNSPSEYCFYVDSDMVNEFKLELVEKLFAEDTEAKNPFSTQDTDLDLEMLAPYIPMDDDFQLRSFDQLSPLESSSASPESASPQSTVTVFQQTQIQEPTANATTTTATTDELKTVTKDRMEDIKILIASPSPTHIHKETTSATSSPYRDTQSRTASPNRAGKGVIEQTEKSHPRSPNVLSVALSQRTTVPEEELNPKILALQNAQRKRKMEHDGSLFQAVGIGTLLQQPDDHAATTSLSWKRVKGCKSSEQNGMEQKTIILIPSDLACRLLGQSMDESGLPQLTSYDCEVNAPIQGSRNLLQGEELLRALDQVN
In short: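 Fluorescence intensity of capillary-separated, 6-FAM-labelled reporter amplicons gives mRNA induction in HepG2 cells carrying transfected cis-promoter reporter units; cells exposed 24 h, responses fitted up or down from DMSO.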

[8] = biological target: Hepatocyte nuclear factor 6 (Homo sapiens) (UniProt Q9UBC0); assay: ATG_HNF6_CIS: Attagene CIS-FACTORIAL HepG2 Assay for human Hepatocyte Nuclear Factor 6 (HNF6) (AID 2282952); settings: HepG2 Attagene cis-factorial HNF6 reporter transcription; actives raise or lower the signal
Chain of Hepatocyte nuclear factor 6 (Homo sapiens) (Q9UBC0 whole entry, looked up, the tested form may be a part): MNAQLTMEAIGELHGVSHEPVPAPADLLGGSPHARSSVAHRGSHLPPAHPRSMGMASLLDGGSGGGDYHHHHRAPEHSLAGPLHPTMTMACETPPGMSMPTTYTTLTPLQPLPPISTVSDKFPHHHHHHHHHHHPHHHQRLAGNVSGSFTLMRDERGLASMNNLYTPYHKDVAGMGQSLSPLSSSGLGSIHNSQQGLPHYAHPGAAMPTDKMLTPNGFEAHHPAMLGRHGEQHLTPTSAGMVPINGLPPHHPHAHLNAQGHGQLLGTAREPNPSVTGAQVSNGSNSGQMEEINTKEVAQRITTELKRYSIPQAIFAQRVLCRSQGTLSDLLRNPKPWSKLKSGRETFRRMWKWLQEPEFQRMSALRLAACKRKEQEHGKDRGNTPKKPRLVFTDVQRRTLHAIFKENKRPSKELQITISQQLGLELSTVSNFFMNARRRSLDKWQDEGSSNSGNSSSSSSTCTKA
In short: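 HepG2 cells transiently transfected with cis-element-driven multiplexed reporter units measuring endogenous transcription factor activity. After 24 h exposure, reporter mRNA quantified by RT-PCR, FAM-labelled fragments and capillary electrophoresis; bidirectional fitting versus DMSO.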

[9] = biological target: Heat shock factor protein 1 (Homo sapiens) (UniProt Q00613); assay: ATG_HSE_CIS: Attagene CIS-FACTORIAL HepG2 Assay for human Heat Shock Transcription Factor 1 (HSE) (AID 2282953); settings: HepG2 HSE cis-reporter, Attagene RNA transcription; actives raise or lower the signal
Chain of Heat shock factor protein 1 (Homo sapiens) (Q00613 whole entry, looked up): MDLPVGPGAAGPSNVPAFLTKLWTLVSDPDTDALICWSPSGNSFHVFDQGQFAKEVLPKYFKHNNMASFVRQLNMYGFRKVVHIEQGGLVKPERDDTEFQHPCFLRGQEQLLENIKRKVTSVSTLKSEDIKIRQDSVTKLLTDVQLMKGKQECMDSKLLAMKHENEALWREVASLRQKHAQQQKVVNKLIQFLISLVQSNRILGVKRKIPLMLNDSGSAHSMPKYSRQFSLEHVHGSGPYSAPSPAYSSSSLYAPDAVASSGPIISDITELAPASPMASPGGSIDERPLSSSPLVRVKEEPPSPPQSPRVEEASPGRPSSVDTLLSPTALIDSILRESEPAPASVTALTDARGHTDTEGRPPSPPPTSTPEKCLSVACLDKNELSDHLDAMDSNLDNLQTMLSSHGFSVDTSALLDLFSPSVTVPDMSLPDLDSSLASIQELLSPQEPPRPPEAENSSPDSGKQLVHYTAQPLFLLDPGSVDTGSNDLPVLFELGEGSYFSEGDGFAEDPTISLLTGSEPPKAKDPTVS
In short: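 HepG2 cells transiently transfected with multiple reporter transcription units under cis-regulatory promoter control, measuring endogenous transcription factor activity. After 24 h chemical exposure, reporter mRNA quantified by RT-PCR, fluorescent labelling, HpaI digestion and capillary electrophoresis; bidirectional fit versus DMSO.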

[10] = ATG_MRE_CIS: Attagene CIS-FACTORIAL HepG2 Assay for human Metal Responsive Element (MRE) (AID 2282954); settings: HepG2 MRE cis-reporter transcription, Attagene multiplex; actives raise or lower the signal
In short: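 HepG2 cells transiently transfected with cis-element-driven reporter units; mRNA measured 24 h after dosing. Reporter transcripts quantified by RT-PCR, FAM labelling, HpaI digestion and capillary electrophoresis; bidirectional fit versus DMSO.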

Row | SMILES | outcome [1] | outcome [2] | outcome [3] | AC50 [4] | outcome [5] | outcome [6] | outcome [7] | outcome [8] | outcome [9] | outcome [10] | outcome [4] | AC50 [7] | AC50 [1] | AC50 [2] | AC50 [9] | AC50 [10]
1 | OC(O)C(F)(F)C(F)(F)F | inactive | inactive | inactive | 108 µM (active) | inactive | inactive | inactive | inactive | inactive | inactive | – | – | – | – | – | –
2 | CCOC(C=C(C)CCC=C(C)C)OCC | inactive | inactive | inactive | – | inactive | inactive | inactive | inactive | inactive | – | inactive | – | – | – | – | –
3 | CCCCCC/C=C/CCCCCCCC(=O)O | inactive | inactive | inactive | – | inactive | inactive | inactive | inactive | inactive | inactive | inactive | – | – | – | – | –
4 | CCN(CCO)S(=O)(=O)C(F)(F)C(F)(F)C(F)(F)C(F)(F)C(F)(F)C(F)(F)C(F)(F)C(F)(F)F | inactive | inactive | inactive | – | inactive | inactive | inactive | inactive | inactive | inactive | inactive | – | – | – | – | –
5 | Oc1ccc2c(c1)CCC2 | inactive | inactive | inactive | – | inactive | inactive | inactive | inactive | inactive | inactive | inactive | – | – | – | – | –
6 | CC(C)(C)c1cc(CCC(=O)NCCCCCCNC(=O)CCc2cc(C(C)(C)C)c(O)c(C(C)(C)C)c2)cc(C(C)(C)C)c1O | inactive | inactive | inactive | – | inactive | inactive | inactive | inactive | inactive | – | inactive | – | – | – | – | –
7 | Cc1ccc(O)cn1 | inactive | inactive | inactive | – | inactive | inactive | inactive | inactive | inactive | inactive | inactive | – | – | – | – | –
8 | O=C(c1ccccc1)c1ccc(O)cc1O | inactive | inactive | inactive | – | inactive | inactive | inactive | inactive | inactive | – | inactive | – | – | – | – | –
9 | CCC/C=C/CO | inactive | inactive | inactive | – | inactive | inactive | inactive | inactive | inactive | inactive | inactive | – | – | – | – | –
10 | CC(=O)CCC(C)C | inactive | inactive | inactive | – | inactive | inactive | inactive | inactive | inactive | inactive | inactive | – | – | – | – | –
11 | CC1=CC2C3C=CC(C3)C2C1C (stereo unspecified) | inactive | inactive | inactive | – | inactive | inactive | inactive | inactive | inactive | – | inactive | – | – | – | – | –
12 | CN(C(=O)C(F)(F)C(F)(F)C(F)(F)F)[Si](C)(C)C | inactive | inactive | inactive | – | inactive | inactive | inactive | inactive | inactive | inactive | inactive | – | – | – | – | –
13 | CC(C)OC(=O)COc1ccc(Cl)cc1Cl | inactive | inactive | inactive | – | inactive | inactive | inactive | inactive | inactive | inactive | inactive | – | – | – | – | –
14 | OCC1CCCO1 (stereo unspecified) | inactive | inactive | inactive | – | inactive | inactive | inactive | inactive | inactive | inactive | inactive | – | – | – | – | –
15 | CC(C)(C)C(=O)C1C(=O)c2ccccc2C1=O | inactive | inactive | inactive | – | inactive | inactive | – | inactive | inactive | inactive | inactive | 158 µM (active) | – | – | – | –
16 | CCN=c1cc2oc3cc(NCC)c(C)cc3c(-c3ccccc3C(=O)OCC)c-2cc1C | – | – | inactive | 8.05 µM (active) | inactive | inactive | inactive | inactive | – | – | – | – | 16.3 µM (active) | 16.5 µM (active) | 17 µM (active) | 9.29 µM (active)
17 | CCOC(=O)C1CC(=O)C(=C(O)C2CC2)C(=O)C1 (stereo unspecified) | inactive | inactive | inactive | – | inactive | inactive | inactive | inactive | inactive | inactive | inactive | – | – | – | – | –
18 | CCOCN(C(=O)CS(=O)(=O)O)c1c(C)cccc1CC | inactive | inactive | inactive | – | inactive | inactive | inactive | inactive | inactive | inactive | inactive | – | – | – | – | –
19 | NC(=O)C(F)(F)C(F)(F)C(F)(F)C(F)(F)C(F)(F)C(F)(F)C(F)(F)F | inactive | inactive | inactive | – | inactive | inactive | inactive | inactive | inactive | inactive | inactive | – | – | – | – | –
20 | Nc1c(Br)cc([N+](=O)[O-])cc1Br | inactive | inactive | inactive | – | inactive | inactive | inactive | inactive | inactive | inactive | inactive | – | – | – | – | –
21 | O=S(=O)(Cl)C(F)(F)C(F)(F)C(F)(F)C(F)(F)C(F)(F)C(F)(F)C(F)(F)C(F)(F)F | inactive | inactive | inactive | – | inactive | inactive | inactive | inactive | inactive | inactive | inactive | – | – | – | – | –
22 | CC(C)OC=O | inactive | inactive | inactive | – | inactive | inactive | inactive | inactive | inactive | inactive | inactive | – | – | – | – | –
23 | Cc1cc(O)c(C(C)(C)C)cc1C(C)(C)C | inactive | – | inactive | 17.2 µM (active) | inactive | inactive | inactive | inactive | inactive | – | – | – | – | 2.87 µM (active) | – | 18 µM (active)
24 | O=S(=O)(O)CCC(F)(F)C(F)(F)C(F)(F)C(F)(F)F | inactive | inactive | inactive | – | inactive | inactive | inactive | inactive | inactive | inactive | inactive | – | – | – | – | –
